# Assay results as given in PubChem BioAssay.
# “And” between values parts separate entries of the source, which are not always exact repeats. Equal values may be shown once. The source made the active and inactive calls. Unless noted, no stated cut-off is given here; in the data, active means nuclear beta-catenin stimulation mostly above about 4.2% (no sharp cut-off); inactive means mostly below about 10%.
# Legend:
# [1] = stimulators of nuclear beta-catenin in C2C12, primary screen, imaging, WNT3A-conditioned medium, mouse C2C12, NPC library (AID 1117326); settings: stronger effect = higher value; further: reference of the scale not given here
# [2] = liver-stage malaria parasite growth inhibition, primary screen, cell-based, HepG2, luciferase luminescence, HepG2 viability (AID 624349; in the data active means parasite load remaining mostly below about 12%, no sharp cut-off; inactive means mostly above about 10%;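 further: 100% = mean of DMSO negative control wells on the same plate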); settings: P. berghei liver stage in HepG2, luciferase luminescence, concentration not given here; parasite load remaining: stronger effect = lower value; viability: measured here: HepG2 viability without parasites
SMILES,nuclear beta-catenin stimulation ([1]; at 10 µM),"nuclear beta-catenin stimulation ([1]; stimulation, at 2 µM) [%]",parasite load remaining [2],viability [2]
COC(=O)Nc1nc2ccc(Sc3ccccc3)cc2[nH]1,56.8% (active),33.5,,
NC(N)=NS(=O)(=O)c1ccc(N)cc1,0.5% (inactive),0.1,,
O=C(O)CSCC(=O)NC1CCSC1=O (stereo unspecified),-0.4% (inactive),1.1,,
CCN(CC)C(=O)N1CCN(C)CC1,-0.1% (inactive),0.2,,
O=C1OCCN1/N=C/c1ccc([N+](=O)[O-])o1,1.7% (inactive),-0.6,,
C=C[C@@]1(C)CC(=O)[C@]2(O)[C@@]3(C)[C@@H](O)CCC(C)(C)[C@@H]3[C@H](O)[C@H](OC(C)=O)[C@@]2(C)O1,1.1% (inactive),0.6,,
COc1cc(C(=O)NCc2ccc(OCCN(C)C)cc2)cc(OC)c1OC,9.2% (inactive),5.8,,
CCCCCCCCCCCCCCCCC(C(=O)O)C(O)(CC(=O)O)C(=O)O (stereo unspecified),-0.9% (inactive),-0.6,,
NC(=O)NC1NC(=O)NC1=O (stereo unspecified),-0.1% (inactive),1.1,,
COc1ccccc1OCC(O)CO (stereo unspecified),1.9% (inactive),0.9,,
NC(=O)N/N=C/c1ccc([N+](=O)[O-])o1,7.6% (inactive),2,,
C1CCC(C(CC2CCCCN2)C2CCCCC2)CC1 (stereo unspecified),22.1% (inactive),1.1,,
Cc1cc(=O)n(-c2ccccc2)n1C,1.1% (inactive),0.3,,
Cc1ccccc1OCC(O)CO (stereo unspecified),0.8% (inactive),2.4,,
C[C@]12CCC(=O)C=C1CC[C@@H]1[C@@H]2[C@@H](O)C[C@@]2(C)[C@H]1CC[C@]2(O)C(=O)COP(=O)(O)O,-0.6% (inactive),-0.1,,
CN1C(C(=O)Nc2ccccn2)=C(O)c2sccc2S1(=O)=O,0.8% (inactive),1,,
C[N+]1(C)[C@@H]2CC(OC(=O)[C@H](CO)c3ccccc3)C[C@H]1[C@@H]1O[C@@H]12 (stereo partly specified),1.5% (inactive),0.9,,
O=c1cc(CO)occ1O,2.6% (inactive),0.4,,
CCCCOc1ccc(C(=O)CCN2CCCCC2)cc1,1.2% (inactive),-0.2,,
CCN(CC)CCNc1ccc(CO)c2sc3ccccc3c(=O)c12,63.7% (active),1.8,,
O=C(CCCN1CCN(c2ccccn2)CC1)c1ccc(F)cc1,0.1% (inactive),-1,,
Oc1cc(O)c2c(c1)O[C@H](c1ccc(O)c(O)c1)[C@H](O)C2,-1.4% (inactive),1.2,,
CC(=O)Nc1cccc(O)c1,-0.7% (inactive),2.5,,
Nc1ccc(S(=O)(=O)Nc2nccs2)cc1,0% (inactive),0,,
Cc1nc(N)nc(N)c1-c1ccc(Cl)c(Cl)c1,42.9% (active),55.1,,
O=C1O[C@H](CO)[C@@H](O)[C@H](O)[C@H]1O,-1.1% (inactive),1,,
CO[C@]12C[C@@H](COC(=O)c3cncc(Br)c3)CN(C)[C@@H]1Cc1cn(C)c3cccc2c13,0.8% (inactive),2.5,,

SMILES,nuclear beta-catenin stimulation ([1]; at 10 µM),"nuclear beta-catenin stimulation ([1]; stimulation, at 2 µM) [%]",parasite load remaining [2],viability [2]
CC1=C(C)C(=O)C(C(CCCCCC(=O)O)c2ccccc2)=C(C)C1=O (stereo unspecified),0% (inactive),-1,,
Oc1cccc2[nH]ccc12,1.5% (inactive),-1.2,,
CC(=O)Oc1c(C)c(C)c2c(c1C)CC[C@@](C)(CCC[C@H](C)CCC[C@H](C)CCCC(C)C)O2,1.7% (inactive),2,,
C/C=C1\[C@H]2C=C(C)C[C@]1(N)c1ccc(=O)[nH]c1C2,-0.8% (inactive),-0.8,,
NCC1CCC(C(=O)O)CC1 (stereo unspecified),0.7% (inactive),0.5,,
CCC(C)n1ncn(-c2ccc(N3CCN(c4ccc(OC[C@H]5CO[C@](Cn6cncn6)(c6ccc(Cl)cc6Cl)O5)cc4)CC3)cc2)c1=O (stereo partly specified),36.2% (inactive),34.3,,
CN1[C@@H]2CC[C@H]1CC(OC(=O)C(O)c1ccccc1)C2 (stereo partly specified),-0.1% (inactive),-2.6,,
C[n+]1c2cc(N)ccc2cc2ccc(N)cc21 (tested in a mixture with another compound),123% (active),8,,
CCCCCCCCCCCCCCCCCCOCC(O)CO (stereo unspecified),3.8% (inactive),2.8,,
Cc1ccc2c(Cl)cc(Cl)c(O)c2n1,0.6% (inactive),-1,,
CCCCCCCCNC(C)C(O)c1ccc(SC(C)C)cc1 (stereo unspecified),-5.4% (inactive),1.4,,
CC1CCc2cc(F)cc3c(=O)c(C(=O)O)cn1c23 (stereo unspecified),3.1% (inactive),-1.1,,
NC(N)=NCCN1CCCCCCC1,0.1% (inactive),-0.3,,
CCOc1ccc(NC(C)=O)cc1,-0.6% (inactive),-0.9,,
COC(=O)[C@@H](N)CS,-1.4% (inactive),2.3,,
O=c1[nH]cnc2nc[nH]c12,-0.2% (inactive),1.5,,
COc1cc(NS(=O)(=O)c2ccc(N)cc2)nc(OC)n1,0.5% (inactive),0.4,,
Cc1ccc(S(=O)(=O)NC(=O)NN2CC3CCCC3C2)cc1 (stereo unspecified),0.7% (inactive),1.2,,
O=C(Nc1cccc(C2=NCCN2)c1)Nc1cccc(C2=NCCN2)c1,1.5% (inactive),4.9,,
CCN(CC)CCOC(=O)C(Cc1cccc2ccccc12)CC1CCCO1 (stereo unspecified),0.6% (inactive),0.5,,
COc1ccc(CCN2CCC(Nc3nc4ccccc4n3Cc3ccc(F)cc3)CC2)cc1,-1.3% (inactive),3.9,,
Cc1nc(-c2ccc(OCC(C)C)c(C#N)c2)sc1C(=O)O,1.3% (inactive),0.4,,
Cc1onc(-c2ccccc2Cl)c1C(=O)N[C@@H]1C(=O)N2[C@@H]1SC(C)(C)[C@@H]2C(=O)O,0.5% (inactive),0.3,,
O=C(O)/C=C(\CC(=O)O)C(=O)O,-0.9% (inactive),-0.6,,
C[C@@H]1C[C@H]2[C@@H]3CCC4=CC(=O)C=C[C@]4(C)[C@@]3(F)[C@@H](O)C[C@]2(C)[C@@]1(O)C(=O)COP(=O)(O)O,1.2% (inactive),0.8,,
CC(=O)Oc1cccc2c1C(=O)c1c(OC(C)=O)cc(C(=O)O)cc1C2=O,3.2% (inactive),3.4,,
CC(=O)OCC(=O)[C@H]1CC[C@H]2[C@@H]3CCC4=CC(=O)CC[C@]4(C)[C@H]3CC[C@]12C,-1.4% (inactive),-0.5,,

SMILES,nuclear beta-catenin stimulation ([1]; at 10 µM),"nuclear beta-catenin stimulation ([1]; stimulation, at 2 µM) [%]",parasite load remaining [2],viability [2]
Cc1c(Cl)cccc1Nc1ccccc1C(=O)O,1.9% (inactive),1.6,,
O=C(O)CCC(=O)c1ccc(-c2ccccc2)cc1,4.2% (inactive),0.6,,
O=C(O)[C@@H](O)[C@H](O)[C@H](O)[C@@H](O)C(=O)O,-1.3% (inactive),-0.3,,
CC1=CC(=O)c2ccccc2C1=O,25% (inactive),0.1,,
CN(C)C(=O)Nc1ccc(Cl)c(Cl)c1,3.6% (inactive),0.5,,
CN1CCN(c2cc3c(cc2F)c(=O)c(C(=O)O)cn3-c2ccc(F)cc2)CC1,0.8% (inactive),0.3,,
O=C1C(=O)c2ccccc2C(O)=C1C1CCC(c2ccc(Cl)cc2)CC1 (stereo unspecified),2.2% (inactive),-1,,
Cc1ccc(C(C)C)cc2c(C)ccc1-2,-1.2% (inactive),0.2,,
O=C(O)c1ccccc1Nc1cccc(C(F)(F)F)c1,1.3% (inactive),2.3,,
Nc1c(Br)cc(Br)cc1CNC1CCC(O)CC1 (stereo unspecified),1.6% (inactive),0.3,,
CC1(C)S[C@@H]2[C@H](NC(=O)[C@H](N)c3ccccc3)C(=O)N2[C@H]1C(=O)O,-0.1% (inactive),-0.4,,
CCN(CCCCOC(=O)c1ccc(OC)c(OC)c1)C(C)Cc1ccc(OC)cc1 (stereo unspecified),0.6% (inactive),0.5,,
Cc1cc(C2CCCCC2)n(O)c(=O)c1,64.4% (active),14.3,,
NC(=NCCCCCCN=C(N)/N=C(\N)Nc1ccc(Cl)cc1)/N=C(\N)Nc1ccc(Cl)cc1,-2.3% (active),45.4,,
CN1CCOC(c2ccccc2)c2ccccc2C1 (stereo unspecified),-0.7% (inactive),-1.3,,
Nc1ccc(C(=O)O)c(O)c1,0.9% (inactive),1.5,,
CC1=NN(c2ccccc2)C(=O)C1,0.5% (inactive),0.8,,
CC(=O)Oc1ccc(C(c2ccc(OC(C)=O)cc2)c2ccccn2)cc1,-0.9% (inactive),-2.7,,
CO[C@H]1C=CO[C@@]2(C)Oc3c(C)c(O)c4c(O)c(c(/C=N/N5CCN(C)CC5)c(O)c4c3C2=O)NC(=O)/C(C)=C\C=C[C@H](C)[C@H](O)[C@@H](C)[C@@H](O)[C@@H](C)[C@H](OC(C)=O)[C@@H]1C,0.6% (inactive),1.2,,
CC/C(=C(/CC)c1ccc(O)cc1)c1ccc(O)cc1,21.1% (inactive),-0.2,,
CCN(CCCc1ccccc1)CCCc1ccccc1,1% (inactive),4.5,,
C=CCSCC1Nc2cc(Cl)c(S(N)(=O)=O)cc2S(=O)(=O)N1 (stereo unspecified),0.3% (inactive),0.6,134% (inactive) and 105% (inactive) and 42.5% (inactive),102% and 73.3% and 104%
CCN(CC)C(=O)c1cccc(C)c1,6.1% (inactive),3.9,18.9% (inactive),97.4%
CN1C(C)(C)CCCC1(C)C,1.1% (inactive),0.5,91.5% (inactive) and 53.1% (inactive),99.3% and 92.2%
NC(N)=N/N=C/c1c(Cl)cccc1Cl,-0.1% (inactive),-1.1,15.7% (inactive) and 61% (inactive) and 36.4% (inactive),48.5% and 89.8% and 102%
